Shown are actives, neighbours in structure and some others; about 2.1% of the full set was active somewhere.
EP2 antag: human EP2 receptor antagonists, primary screen, TR-FRET cAMP, C6 glioma cells. Prostaglandin E2 receptor EP2 subtype (Homo sapiens), P43116. 0.52% of 260,000 active. C6 glioma cells expressing human EP2; cells stimulated with saturating PGE2. inhibition, % at 25 µM;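 active = percent inhibition above 40 after rounding to a whole number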;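 also: rat C6 glioma host cells with rolipram phosphodiesterase inhibitor present; the protocol text gives 20 µM as final concentration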
EP2 modulator: EP2 receptor modulators, cAMP readout, primary screen, cell-based, HTRF cAMP, PGE2 stimulation; Prostaglandin E2 receptor EP2 subtype (Homo sapiens), P43116; EP2-expressing cells, cAMP HTRF FRET, PGE2 co-stimulation; induction, % at 25 µM; 0.83% of 260,000 active; AID 940, 2007;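 active = compounds whose cAMP rise, as percent of the full-agonist control response, exceeds 60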;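 also: rat C6 glioma line stably carrying human EP2 under a CMV promoter; the protocol text gives 20 µM as final concentration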
CHT inh: inhibitors of human choline transporter CHT. High affinity choline transporter 1 (Homo sapiens), Q9GZV3. CHT-expressing cells, membrane potential dye, choline response; active compounds read low. B-score at 10 µM. 0.86% of 310,000 active;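 active = B-score over 3 SD under the library average, and starting fluorescence ratio not unusually high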;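 also: choline stimulus applied at its EC90 after an EC20 pre-addition; B-score computed on integrated fluorescence ratio after choline addition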
Target sequence (Q9GZV3 whole entry, looked up): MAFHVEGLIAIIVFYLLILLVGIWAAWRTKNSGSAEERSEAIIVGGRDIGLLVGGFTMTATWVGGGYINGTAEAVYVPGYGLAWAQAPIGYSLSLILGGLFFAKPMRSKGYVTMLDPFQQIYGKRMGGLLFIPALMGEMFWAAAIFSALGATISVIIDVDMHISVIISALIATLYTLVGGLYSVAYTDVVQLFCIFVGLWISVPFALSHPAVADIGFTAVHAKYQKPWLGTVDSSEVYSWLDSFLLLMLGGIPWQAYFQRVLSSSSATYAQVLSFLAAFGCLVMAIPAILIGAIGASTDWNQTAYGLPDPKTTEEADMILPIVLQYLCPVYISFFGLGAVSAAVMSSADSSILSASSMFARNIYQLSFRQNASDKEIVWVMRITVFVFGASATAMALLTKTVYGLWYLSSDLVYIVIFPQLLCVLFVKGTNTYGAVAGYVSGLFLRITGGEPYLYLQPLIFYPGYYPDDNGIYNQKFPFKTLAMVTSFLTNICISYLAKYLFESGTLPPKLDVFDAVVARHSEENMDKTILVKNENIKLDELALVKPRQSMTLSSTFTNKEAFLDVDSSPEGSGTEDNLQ
CHT allo act: CHT positive allosteric modulators, primary screen, cell-based, membrane potential dye, choline EC20. B-score at 10 µM. CHT-expressing cells; active compounds read high; LV-AA mutant CHT in HEK293 cells. High affinity choline transporter 1 (Homo sapiens), Q9GZV3. 0.49% of 310,000 active;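 active = initial fluorescence not abnormally high and integrated response B-score, plate-corrected, over 3 SD above library mean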
Of the large screens only hits and unclear results are named; the others gave an inactive call; ! = a repeat was not active.

CCOC(=O)C1=C(C)NC(=O)/C1=C\N(C)C	none
Cc1occc1-c1nnc(SCC(=O)Nc2cccc(C(F)(F)F)c2)n1C	none (no result: CHT inh, CHT allo act)
CCN1CCN(c2nc3c(c(=O)n(C)c(=O)n3C)n2CCSc2nccc(C)n2)CC1	CHT inh -7.5
Cc1nn(CC(=O)NCC2CC2)c(=O)c2cc3occc3n12	none (no result: CHT inh, CHT allo act)
NC(=O)C1CCCN(S(=O)(=O)c2ccc3c(c2)CCC(=O)N3)C1 (configuration not stated)	none (no result: CHT inh, CHT allo act)
Cc1ccc(C(=O)NC2CCC(C)CC2)o1 (configuration not stated)	none (no result: EP2 antag, EP2 modulator)
CCOC(=O)CSc1nc2ccc(Nc3nc(N4CCOCC4)nc(N4CCOCC4)n3)cc2s1	EP2 antag 72
NC(=O)c1c(NC(=O)CN(C(=O)c2cccs2)C2CCCCC2)sc2c1CCCC2	none (no result: CHT inh, CHT allo act)
CCn1c(=O)c(C(=O)NCc2ccc(Cl)cc2)c(O)c2ccccc21	none (no result: EP2 antag, EP2 modulator)
CCN(CC)CC[n+]1ccc2c(C)c3[nH]c4ccc(O)cc4c3c(C)c2c1	EP2 antag 44 (no result: CHT inh, CHT allo act)
O=S(=O)(/C=C/c1ccccc1)N1CCN(c2nc(-c3cccnc3)nc3ccccc23)CC1	none
Cc1ccc(C)c(NC(=O)c2ccccc2O)c1	none
CCOC(=O)c1c(NC(=O)COc2cccc3c2CCN(CC)C3=O)sc2c1CCC2	EP2 modulator 63.7
C[C@@]12CC[C@@H]3[C@H](CC=C4C[C@@H](O)CC[C@@]43C)[C@H]1CC[C@H]2N(CCO)CCO	EP2 antag 49 (no result: CHT inh, CHT allo act)
CCOC(=O)CSc1ccc(-c2nc3cc(C)c(C)cc3[nH]2)cn1	EP2 antag 57!
COc1ccccc1-n1cnc2cc(NCc3ccco3)ccc21	CHT allo act 13
Cc1ccc(C(=O)C[n+]2ccc3ccccc3c2C)cc1	none (no result: CHT inh, CHT allo act)
O=C(c1cccs1)N1N=C(c2ccccc2)CC1c1ccccc1 (configuration not stated)	EP2 modulator 63
CCCOc1ccccc1Cn1c(=O)oc2ccccc21	none (no result: EP2 antag, EP2 modulator)
Cc1nc2sc3c(c2c2nnc(SCC(=O)NC4CCCC4)n12)CCCC3	none (no result: CHT inh, CHT allo act)
CCn1c(N2CCC(C(=O)NC3CCCC3)CC2)nc2ccccc21	EP2 modulator 63 (no result: EP2 antag, CHT inh, CHT allo act)
C=CCn1c(SCC)nc2sc3c(c2c1=O)CC(C)(C)OC3	EP2 modulator 80 (no result: CHT inh, CHT allo act)
COc1ccc(NC(=O)Cn2c(C)cc(=O)c3cccc(OC)c32)cc1	none (no result: EP2 modulator)
CC(C)c1nc2sc3c(c2c2nnc(SCc4cc(=O)[nH]c5ccccc45)n12)CCCC3	none (no result: CHT inh, CHT allo act)
Cc1c(N=Nc2ccc(O)cc2)c(=O)n(-c2ccccc2)n1C	none
CCC(=O)N(Cc1cc2cc(OC)ccc2[nH]c1=O)C(C)(C)C	none (no result: CHT inh, CHT allo act)
O=C(O)c1ccc(-c2nc3scc(-c4ccccc4)c3c(=O)[nH]2)cc1	EP2 antag 40.7
COCCCNc1nc(-c2ccc(Cl)cc2)nc2ccccc12	none (no result: EP2 antag, EP2 modulator)
Cc1cccc(NC(=O)CSc2nc3sc4c(c3c(=O)[nH]2)CCCC4)c1C	EP2 antag 45 (no result: CHT inh, CHT allo act)
COc1cc2cc(C(c3nnnn3C3CCCC3)N3CCc4ccccc43)c(=O)[nH]c2cc1OC (configuration not stated)	none (no result: EP2 antag)
Cc1nc(C)n(C(C)CNC(=O)C2ON=C(c3ccc(F)cc3)C2C)n1 (configuration not stated)	none (no result: CHT inh, CHT allo act)
CCCCCCCCCCCC1=C(O)C(=O)C=C(O)C1=O	EP2 antag 64.9!
CC(C)C1C(C#N)=C(N)Oc2n[nH]c(-c3ccc4ccccc4c3)c21 (configuration not stated)	EP2 antag 133.1
O=C(O)CSc1ccc(-c2nc3ccccc3[nH]2)cn1	none (no result: CHT inh, CHT allo act)
CC1CCCN(Cc2nc3c([nH]2)c(=O)n(C)c(=O)n3C)C1 (configuration not stated)	none (no result: CHT inh, CHT allo act)
COc1cc(CN2CCC(NC(C)=O)(c3ccc(F)cc3)CC2)c(Cl)cc1O	none (no result: CHT inh, CHT allo act)
O=C1c2ccccc2C(=O)N1C1(C(=O)NC2(C(=O)O)CCCC2)CCCC1	EP2 antag 42.2 (no result: CHT inh, CHT allo act)
Cc1cccc(CC(=O)NC(C)c2nc(-c3cccnc3)n[nH]2)c1 (configuration not stated)	none (no result: CHT inh, CHT allo act)
COc1ccc(-c2nc(N)c3ncn([C@H]4O[C@H](CO)[C@@H](O)[C@@H]4O)c3n2)cc1	EP2 antag 52.0 (no result: CHT inh, CHT allo act)
CCOC(=O)c1cccc(NC(=O)CSc2nnc3c(C)cc4cc5c(cc4n23)OCO5)c1	EP2 antag 48 (no result: CHT inh, CHT allo act)
Cc1cc(=Nc2ccc3c(c2)c(N)cc(C)[n+]3C)nc(N)n1C	EP2 antag 42 (no result: CHT inh, CHT allo act)
Cc1ccnc(NC(=O)CCC(=O)N(CC(=O)NC(C)(C)C)c2ccc(C)c(C)c2)c1	none (no result: CHT inh, CHT allo act)
COCCn1c(SCCOc2ccccc2)nc2ccccc2c1=O	EP2 modulator 64
O=C(CNC(=O)c1cccs1)NCC(=O)OCc1ccc2ccccc2c1	none (no result: CHT inh, CHT allo act)
N#C/C(=C\c1cccs1)C(=O)c1ccccc1Cl	EP2 antag 113
COc1cc(/C=C2/C(=O)NN(c3ccc(F)cc3)C2=O)cc(Cl)c1O	CHT inh -4.9 (no result: EP2 antag, EP2 modulator)
O=C(/C=C/c1ccccc1)N(Cc1nc2ccccc2c(=O)[nH]1)Cc1cccs1	EP2 modulator 63.0 (no result: CHT inh, CHT allo act)
COc1ccccc1Cn1c(=O)oc2ccc(C)cc21	none (no result: EP2 antag, EP2 modulator)
CC(=O)O[C@H]1CC[C@@]2(C)C(=CC[C@@H]3[C@H]4CC[C@@H](c5cc(C(F)(F)F)n(C(C)=O)n5)[C@]4(C)CC[C@H]32)C1	EP2 antag 41.9 (no result: CHT inh, CHT allo act)
Cc1cc(NC(=O)c2ccc3c(c2)C(=O)N(CCC(C)C)C3=O)no1	none
CC1CCc2c(sc3ncn(Cc4ccccc4)c(=O)c23)C1 (configuration not stated)	none (no result: CHT inh, CHT allo act)
Nc1[nH]nc2nc3ccccc3cc12	none
Cc1ccc(Cl)cc1NC(=O)CSc1nnc2c3c(C)c(C)sc3ncn12	none (no result: CHT inh, CHT allo act)
O=C1C=CC(=O)N1c1cccc(-c2ccccc2)c1	EP2 antag 114
Nc1ccc(-c2nc3ccccc3s2)cn1	none (no result: EP2 antag, EP2 modulator)
Cc1ccc(C)c2[nH]c(=O)c(C(c3nnnn3C3CCCC3)N3CCc4ccccc43)cc12 (configuration not stated)	EP2 modulator 101 (no result: CHT inh, CHT allo act)
COc1ccc(C2=Nn3c(nnc3-c3ccccn3)SC2)cc1OC	none
CN1Cc2cc(C(=O)c3cc(Cl)cc(CSc4ncccn4)c3O)cnc2NC1=O	CHT allo act 7.01
Cc1cc(C)c(NC(=O)CSc2nnc(C(C)C)n2C)c(C)c1	none (no result: CHT inh, CHT allo act)
COc1ccc2[nH]c3c(C)c4ccncc4c(C)c3c2c1	EP2 antag 87
CCNc1nc(SCc2ccccc2)nc(N2CCOCC2)n1	EP2 modulator 63.0
CCOC(=O)CSc1ccc(-c2nc3ccccc3[nH]2)cn1	EP2 antag 42!
Cc1n[nH]c(C)c1CCCCOc1ccccc1F	none (no result: EP2 antag, EP2 modulator)
Cc1ccc(C(C)C(=O)N2CCC[C@@H](Cn3nc(-c4cccs4)ccc3=O)C2)cc1 (some centres not stated)	none (no result: CHT inh, CHT allo act)
COc1ccc2nc3cc(Cl)ccc3c(Nc3ccc(O)c(CN4CCN(C)CC4)c3)c2c1	EP2 antag 89.8 (no result: CHT inh, CHT allo act)
O=C(O)c1c(-c2nccc3ccccc23)[nH]c(-c2ccccc2)c1S(=O)(=O)O	EP2 antag 75 (no result: CHT inh, CHT allo act)
Cc1nc2ccccc2c2c1CC(C(C)(Cl)Br)O2 (configuration not stated)	none

Screens as filed in PubChem BioAssay.
